# Experimental data: PubChem BioAssay (NCI)
# The panel holds about 83,000 compounds, 20% with a hit somewhere; the sample as a whole holds those more often.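 Negative percent growth values reflect cell death: -40 means 40% of the cells present at the start died, and -100 means all died.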 Values without a mark were called inactive. The source made the active and inactive calls.
# Test system: LOX IMVI melanoma
# Assay: NCI-60 one-dose screen, 48 h (100 = growth as untreated, 0 = no growth, -100 = all killed)
# Conditions: 10 µM unless noted
# Description: Growth inhibition of the LOX IMVI human tumor cell line is measured as a screen for anti-cancer activity. Cells are grown in 96 well plates and exposed to the test compound for 48 hours. Compounds are tested at a single concentration, which is 10^-5 M for most compounds. The reported endpoint is percent growth (GI% or GIPRCNT), where numbers from 0 - 100% represent growth inhibition, and numbers from -100% - 0 represent cell death. For example, a value of 40 represents 60% growth inhibition. A value of 0 means no net growth occurred over the course of the experiment. A value of -40 indicates 40% of cells at the beginning of the experiment died by the end of the experiment. A value of -100 means all cells are dead at the end of the experiment.
# NCI-60 Human Tumor Cell Lines Screen was performed using the standard one-dose NCI protocol, which is described in more detail at https://dtp.cancer.gov/discovery_development/nci-60/default.htm.
# Compounds with GIPRCNT values below 10 were considered active. Activity score was based on GIPRCNT using the following formula: […]
# Score is 0 for GIPRCNT values of 100 or above, 50 for GIPRCNT values of 0, and 100 for GIPRCNT values of -100.
row,Structure (SMILES),growth
1,CC1=C([Se]CC(OC(=O)[C@@H](CSSC(C)(C)C)NC(=O)OC(C)(C)C)C(=O)NC(C)(C)C)C(=O)c2ccccc2C1=O (stereo not given in full),-61.9% (active)
2,O=C(CCN1C(=O)/C(=C/c2ccc(O)cc2)SC1=S)Nc1ccccc1,97.6%
3,O=[N+]([O-])c1ccccc1NCSc1ccc(Cl)cc1,52.7%
4,C[C@]12CC[C@@H]3c4cc(OC(F)F)c(OS(N)(=O)=O)cc4CC[C@H]3[C@@H]1CC[C@@H]2OS(N)(=O)=O,32.8%
5,COc1ccc2c(c1)c(-c1nn3cc(-c4cccs4)nc3s1)cn2C,54.1%
6,COc1ccc2[nH]c(-c3ccccc3)c(/C=C(\C#N)S(=O)(=O)c3ccccc3)c2c1,61.2%
7,Cn1cc(C(=O)c2nc(-c3cn(C)c4ccc(F)cc34)no2)c2cc(F)ccc21,97.4%
8,COc1ccc(C(=O)n2nc(-c3ccccc3)nc2N)cc1OC,91.7%
9,C=C1CC[C@@]2(C#N)[C@H]3[C@H](CC[C@@H]2C)[C@@H](C)C[C@@H](CC(C)(C)C#N)[C@H]13,26.6%
10,CN1CCN(c2ccc(-c3cc4c(Nc5ccc(F)c(Cl)c5)ncnn4c3)cc2)CC1,-53.6% (active)
11,CCOC(=O)c1cnn2c3ccccc3n(S(=O)(=O)c3ccc(OC)cc3)c12,18.7%
12,Cc1nc2ccccc2c(/C=C/c2ccccc2)c1C(=O)/C=C/c1ccc(C(F)(F)F)cc1,-87.4% (active)
13,O=C(/C=C/c1ccc([N+](=O)[O-])o1)NNC(=O)c1cc2ccccc2cc1O,-10.5% (active)
14,C=C(C)[C@@H]1CC[C@]2(N=C=O)CC[C@]3(C)[C@H](CC[C@@H]4[C@@]5(C)Cc6c([nH]c7ccccc67)C(C)(C)[C@@H]5CC[C@]43C)[C@@H]12,87.7%
15,C=C(C)C1CCC2(C)OC2C1 (stereo not given),108%
16,CCCCCCNC(=O)Oc1ccc(/C(=C(\C)c2ccc(OC)cc2)c2ccc(OCCN3CCCCC3)cc2)cc1,24.5%
17,NCCCNc1nc2ccccc2c2c(=O)c3cc(C(F)(F)F)ccc3sc12,-97.7% (active)
18,Cc1ccc(/C=C(\C#N)n2nc3cccc(F)c3n2)cc1,86.2%
19,CCOC(=O)C1=C(N)Oc2c(sc3c(C)cccc23)C1c1ccc(OC)cc1 (stereo not given),32.3%
20,CCc1cccc2c1S/C(=C/c1ccc(OC)cc1)C2=O,40.3%

row,Structure (SMILES),growth
1,Cc1nc2ccccc2n1CC1C(=O)NC(=O)NC1=O,100%
2,COc1cc(C(=O)N/N=C/c2cc3cc(OCc4ccccc4)ccc3nc2OC)cc(OC)c1OC,81.9%
3,Cc1c(C(=O)NCCCc2ccccc2)sc2ncc(-c3ccc(Br)cc3)n12,99.1%
4,COc1ccc(C(=O)N=Nc2c(O)n(C)c3ccccc23)cc1,81.8%
5,CCCCC[C@H](O)C/C=C1/C(=O)C=C[C@@H]1C/C=C\CCCC(=O)O,6.2% (active)
6,Nc1nc(-c2cccc3ccccc23)cc2ccccc12,20.9%
7,Cc1cccc2c1S/C(=C/c1ccc([N+](=O)[O-])cc1)C2=O,93.1%
8,O=c1c2cccc(F)c2sc2c(NCCCNCCO)nc3ccccc3c12,-86.6% (active)
9,COc1ccc(OC)c(/C=C/C(=O)N/N=C/c2ccccc2)c1,42.1%
10,COC(=O)Nc1ccc(-c2nc(-c3cccc(OC)c3)c(-c3ccnc(Br)c3)[nH]2)cc1,23.6%
11,COc1ccc2sc3c(NCCCN(C)C)nc4ccccc4c3c(=O)c2c1,-100% (active)
12,CN1C(=O)CNC(=O)[C@H](NC(=O)c2nc3ccccc3cc2O)CSSC[C@H]1C(=O)NCCCc1nc2ccccc2cc1O,-52.4% (active)
13,COc1ccc(-c2nc(NCCO)[nH]c(=O)c2C#N)cc1,103%
14,C#C[C@]1(O)CC[C@H]2[C@@H]3CC=C4c5sc(Nc6ccccc6)nc5CC[C@]4(C)[C@H]3CC[C@@]21C,-6.23% (active)
15,CCOC(=O)c1cn2ncnc(Oc3ccc(NC(=O)NCCN4CCOCC4)c(Cl)c3)c2c1C,99.7%
16,CSc1ncccc1C(=O)OCC(=O)Nc1oc(C)c2c(C)n[nH]c(=O)c12,94.5%
17,CCN(CC)CCNC(=O)c1cn2ncnc(Oc3ccc(NC(=O)Nc4ccc(Cl)c(C(F)(F)F)c4)cc3)c2c1C,-98.8% (active)
18,Cc1cc(Cl)ccc1NS(=O)(=O)c1ccc(-c2cnc(C3CC3)o2)cc1,22.4%
19,CC(=O)OC[C@H]1OC(Sc2sc(C(=O)c3ccc(Cl)cc3)c(N)c2-c2nc3ccccc3s2)[C@H](OC(C)=O)[C@@H](OC(C)=O)[C@@H]1OC(C)=O (stereo not given in full),68.8%
20,COc1ccc(/C=C/c2c(C(=O)/C=C/c3ccc(C(F)(F)F)cc3)c(C)nc3ccccc23)cc1,-91.2% (active)
